# Reference: the supplement of paper PMC4466140
# B1: unnamed (peptide)
# chain: GKLKHIPRRPYEIER
# B2: unnamed (peptide)
# chain: DKKTKPTPPPKPSHL
# Tests used:
# Experiment in all cases: SPOT peptide array binding signal intensity (averaged, normalized) (arbitrary units (background-subtracted, floor 0; scale differs between SH3 domains)); higher = stronger binding of the SH3 domain to the peptide
# [1] = biological target: AgAbp1
# Summary of the method: (§1)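 The binding signal is the normalized, background-subtracted spot intensity averaged over replicates; its arbitrary units differ between domains. It was obtained by incubating 10 μg/ml GST-fused SH3 domains from four yeast species overnight at 4°C in TBS-based blocking buffer on cellulose membranes with synthetic 15-mer peptides, cysteines replaced by serines, then detecting with anti-GST antibody, HRP anti-mouse secondary and luminol.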
# [2] = biological target: AgBbc1
# Summary of the method: as §1
# [3] = biological target: AgBem1-D1
# Summary of the method: as §1
# [4] = biological target: AgBzz1-D1
# Summary of the method: as §1
# [5] = biological target: AgBzz1-D2
# Summary of the method: as §1
# [6] = biological target: AgCyk3
# Summary of the method: as §1
# [7] = biological target: AgFus1
# Summary of the method: as §1
# [8] = biological target: AgHof1
# Summary of the method: as §1
# [9] = biological target: AgHse1
# Summary of the method: as §1
# [10] = biological target: AgLsb1
# Summary of the method: as §1
# [11] = biological target: AgLsb4
# Summary of the method: as §1
# [12] = biological target: AgMyo5
# Summary of the method: as §1
# [13] = biological target: AgNbp2
# Summary of the method: as §1
# [14] = biological target: AgRvs167
# Summary of the method: as §1
# [15] = biological target: AgSho1
# Summary of the method: as §1
# [16] = biological target: AgSla1-D1-D2
# Summary of the method: as §1
# [17] = biological target: AgSla1-D3
# Summary of the method: as §1
# [18] = biological target: CaAbp1-D1
# Summary of the method: as §1
# [19] = biological target: CaAbp1-D2
# Summary of the method: as §1
# [20] = biological target: CaBbc1
# Summary of the method: as §1
# [21] = biological target: CaBem1-D1
# Summary of the method: as §1
# [22] = biological target: CaBzz1-D1
# Summary of the method: as §1
# [23] = biological target: CaBzz1-D2
# Summary of the method: as §1
# [24] = biological target: CaCyk3
# Summary of the method: as §1
# [25] = biological target: CaFus1
# Summary of the method: as §1
# [26] = biological target: CaHof1
# Summary of the method: as §1
# [27] = biological target: CaHse1
# Summary of the method: as §1
# [28] = biological target: CaLsb1
# Summary of the method: as §1
# [29] = biological target: CaLsb4
# Summary of the method: as §1
# [30] = biological target: CaMyo5
# Summary of the method: as §1
# [31] = biological target: CaNbp2
# Summary of the method: as §1
# [32] = biological target: CaRvs167
# Summary of the method: as §1
# [33] = biological target: CaRvs167-3
# Summary of the method: as §1
# [34] = biological target: CaSho1
# Summary of the method: as §1
# [35] = biological target: CaSla1-D1-D2
# Summary of the method: as §1
# [36] = biological target: CaSla1-D3
# Summary of the method: as §1
# [37] = biological target: ScAbp1
# Summary of the method: as §1
# [38] = biological target: ScBbc1
# Summary of the method: as §1
# [39] = biological target: ScBem1-D1
# Summary of the method: as §1
# [40] = biological target: ScBzz1-D1
# Summary of the method: as §1
# [41] = biological target: ScBzz1-D2
# Summary of the method: as §1
# [42] = biological target: ScCyk3
# Summary of the method: as §1
# [43] = biological target: ScFus1
# Summary of the method: as §1
# [44] = biological target: ScHof1
# Summary of the method: as §1
# [45] = biological target: ScHse1
# Summary of the method: as §1
# [46] = biological target: ScLsb1
# Summary of the method: as §1
# [47] = biological target: ScLsb2
# Summary of the method: as §1
# [48] = biological target: ScLsb3
# Summary of the method: as §1
# [49] = biological target: ScLsb4
# Summary of the method: as §1
# [50] = biological target: ScMyo3
# Summary of the method: as §1
# [51] = biological target: ScMyo5
# Summary of the method: as §1
# [52] = biological target: ScNbp2
# Summary of the method: as §1
# [53] = biological target: ScPex13
# Summary of the method: as §1
# [54] = biological target: ScRvs167
# Summary of the method: as §1
# [55] = biological target: ScSho1
# Summary of the method: as §1
# [56] = biological target: ScSla1-D1-D2
# Summary of the method: as §1
# [57] = biological target: ScSla1-D3
# Summary of the method: as §1
# [58] = biological target: SpAbp1-D1
# Summary of the method: as §1
# [59] = biological target: SpBbc1
# Summary of the method: as §1
# [60] = biological target: SpBzz1-D1
# Summary of the method: as §1
# [61] = biological target: SpBzz1-D2
# Summary of the method: as §1
# [62] = biological target: SpCyk3
# Summary of the method: as §1
# [63] = biological target: SpHof1
# Summary of the method: as §1
# [64] = biological target: SpHof1-2
# Summary of the method: as §1
# [65] = biological target: SpHof1-3
# Summary of the method: as §1
# [66] = biological target: SpHse1
# Summary of the method: as §1
# [67] = biological target: SpLsb1
# Summary of the method: as §1
# [68] = biological target: SpLsb4
# Summary of the method: as §1
# [69] = biological target: SpMyo1
# Summary of the method: as §1
# [70] = biological target: SpNbp2
# Summary of the method: as §1
# [71] = biological target: SpPex13
# Summary of the method: as §1
# [72] = biological target: SpRvs167
# Summary of the method: as §1
# [73] = biological target: SpSla1-D1-D2
# Summary of the method: as §1
# [74] = biological target: SpSla1-D3
# Summary of the method: as §1
binder,measurement,setting,value
B1,SPOT peptide array binding signal intensity,[1],3.5
same,SPOT peptide array binding signal intensity,[2],102
same,SPOT peptide array binding signal intensity,[3],14
same,SPOT peptide array binding signal intensity,[4],11
same,SPOT peptide array binding signal intensity,[5],10.5
same,SPOT peptide array binding signal intensity,[6],1.5
same,SPOT peptide array binding signal intensity,[7],10
same,SPOT peptide array binding signal intensity,[8],5.5
same,SPOT peptide array binding signal intensity,[9],≤ 0
same,SPOT peptide array binding signal intensity,[10],1
same,SPOT peptide array binding signal intensity,[11],12
same,SPOT peptide array binding signal intensity,[12],0.25
same,SPOT peptide array binding signal intensity,[13],≤ 0
same,SPOT peptide array binding signal intensity,[14],1.83
same,SPOT peptide array binding signal intensity,[15],≤ 0
same,SPOT peptide array binding signal intensity,[16],≤ 0
same,SPOT peptide array binding signal intensity,[17],0.75
same,SPOT peptide array binding signal intensity,[18],129
same,SPOT peptide array binding signal intensity,[19],1
same,SPOT peptide array binding signal intensity,[20],552
same,SPOT peptide array binding signal intensity,[21],5
same,SPOT peptide array binding signal intensity,[22],116
same,SPOT peptide array binding signal intensity,[23],67.5
same,SPOT peptide array binding signal intensity,[24],67.5
same,SPOT peptide array binding signal intensity,[25],≤ 0
same,SPOT peptide array binding signal intensity,[26],≤ 0
same,SPOT peptide array binding signal intensity,[27],1.5
same,SPOT peptide array binding signal intensity,[28],≤ 0
same,SPOT peptide array binding signal intensity,[29],40
same,SPOT peptide array binding signal intensity,[30],≤ 0
same,SPOT peptide array binding signal intensity,[31],≤ 0
same,SPOT peptide array binding signal intensity,[32],2.83
same,SPOT peptide array binding signal intensity,[33],≤ 0
same,SPOT peptide array binding signal intensity,[34],≤ 0
same,SPOT peptide array binding signal intensity,[35],≤ 0
same,SPOT peptide array binding signal intensity,[36],≤ 0
same,SPOT peptide array binding signal intensity,[37],7
same,SPOT peptide array binding signal intensity,[38],55.2
same,SPOT peptide array binding signal intensity,[39],6
same,SPOT peptide array binding signal intensity,[40],12
same,SPOT peptide array binding signal intensity,[41],1
same,SPOT peptide array binding signal intensity,[42],17.5
same,SPOT peptide array binding signal intensity,[43],≤ 0
same,SPOT peptide array binding signal intensity,[44],≤ 0
same,SPOT peptide array binding signal intensity,[45],150
same,SPOT peptide array binding signal intensity,[46],12.5
same,SPOT peptide array binding signal intensity,[47],≤ 0
same,SPOT peptide array binding signal intensity,[48],122
same,SPOT peptide array binding signal intensity,[49],5
same,SPOT peptide array binding signal intensity,[50],1.5
same,SPOT peptide array binding signal intensity,[51],0.5
same,SPOT peptide array binding signal intensity,[52],26.5
same,SPOT peptide array binding signal intensity,[53],17.5
same,SPOT peptide array binding signal intensity,[54],16.7
same,SPOT peptide array binding signal intensity,[55],71.5
same,SPOT peptide array binding signal intensity,[56],12
same,SPOT peptide array binding signal intensity,[57],0.75
same,SPOT peptide array binding signal intensity,[58],11
same,SPOT peptide array binding signal intensity,[59],1.75
same,SPOT peptide array binding signal intensity,[60],240
same,SPOT peptide array binding signal intensity,[61],≤ 0
same,SPOT peptide array binding signal intensity,[62],2.5
same,SPOT peptide array binding signal intensity,[63],8
same,SPOT peptide array binding signal intensity,[64],1
same,SPOT peptide array binding signal intensity,[65],44.2
same,SPOT peptide array binding signal intensity,[66],21
same,SPOT peptide array binding signal intensity,[67],12
same,SPOT peptide array binding signal intensity,[68],53.5
same,SPOT peptide array binding signal intensity,[69],0.75
same,SPOT peptide array binding signal intensity,[70],≤ 0
same,SPOT peptide array binding signal intensity,[71],≤ 0
same,SPOT peptide array binding signal intensity,[72],3.17
same,SPOT peptide array binding signal intensity,[73],≤ 0
same,SPOT peptide array binding signal intensity,[74],≤ 0
B2,SPOT peptide array binding signal intensity,[31],≤ 0
same,SPOT peptide array binding signal intensity,[32],0.333
same,SPOT peptide array binding signal intensity,[33],3.5
same,SPOT peptide array binding signal intensity,[34],24
same,SPOT peptide array binding signal intensity,[35],≤ 0
same,SPOT peptide array binding signal intensity,[36],≤ 0
same,SPOT peptide array binding signal intensity,[37],2120
same,SPOT peptide array binding signal intensity,[38],≤ 0
same,SPOT peptide array binding signal intensity,[39],≤ 0
same,SPOT peptide array binding signal intensity,[40],1
same,SPOT peptide array binding signal intensity,[41],46.5
same,SPOT peptide array binding signal intensity,[42],≤ 0
same,SPOT peptide array binding signal intensity,[43],1
same,SPOT peptide array binding signal intensity,[44],1.5
same,SPOT peptide array binding signal intensity,[45],16.5
same,SPOT peptide array binding signal intensity,[46],≤ 0
same,SPOT peptide array binding signal intensity,[47],≤ 0
same,SPOT peptide array binding signal intensity,[48],1270
same,SPOT peptide array binding signal intensity,[49],≤ 0
same,SPOT peptide array binding signal intensity,[50],0.5
same,SPOT peptide array binding signal intensity,[51],≤ 0
same,SPOT peptide array binding signal intensity,[52],4
same,SPOT peptide array binding signal intensity,[53],138
same,SPOT peptide array binding signal intensity,[54],≤ 0
same,SPOT peptide array binding signal intensity,[55],280
same,SPOT peptide array binding signal intensity,[56],≤ 0
same,SPOT peptide array binding signal intensity,[57],3
same,SPOT peptide array binding signal intensity,[58],2240
same,SPOT peptide array binding signal intensity,[59],3.5
same,SPOT peptide array binding signal intensity,[60],235
same,SPOT peptide array binding signal intensity,[61],≤ 0
same,SPOT peptide array binding signal intensity,[62],≤ 0
same,SPOT peptide array binding signal intensity,[63],0.75
same,SPOT peptide array binding signal intensity,[64],6.5
same,SPOT peptide array binding signal intensity,[65],86
same,SPOT peptide array binding signal intensity,[66],0.75
same,SPOT peptide array binding signal intensity,[67],138
same,SPOT peptide array binding signal intensity,[68],≤ 0
same,SPOT peptide array binding signal intensity,[69],≤ 0
same,SPOT peptide array binding signal intensity,[70],≤ 0
same,SPOT peptide array binding signal intensity,[71],1.5
same,SPOT peptide array binding signal intensity,[72],33.3
same,SPOT peptide array binding signal intensity,[73],≤ 0
same,SPOT peptide array binding signal intensity,[74],1
